Screen size: about 39,000 compounds; about 500 (1.3%) were called active. The entries come from a sample that favours actives as a whole.
The molecules below were run on S. aureus RN4220 (assay: growth inhibition call (relative growth <= 0.2)). Conditions: 50 µM.

| SMILES | growth inhibition call |
| --- | --- |
| CC(C)(C)S(=O)N1Cc2cc(C(=O)N[C@@H]3CCN(Cc4ccccc4)C3)nc(-c3cccc(C#CCC4CCCC4)c3)c2[C@H]1CCO (stereo partly specified) | inactive |
| CCC[C@@H]1C[C@@H](C(=O)N[C@H]([C@H]2O[C@H](SC)[C@H](O)[C@@H](O)[C@H]2O)[C@@H](C)Cl)N(C)C1 | active |
| CC1(C)S[C@@H]2[C@H](NC(=O)[C@H](N)c3ccc(O)cc3)C(=O)N2[C@H]1C(=O)O | active |
| Cc1noc(C)c1S(=O)(=O)Nc1cccc2c1O[C@@H](CN(C)S(=O)(=O)c1cccs1)[C@@H](C)CN([C@H](C)CO)C2=O | inactive |
| CO/N=C(\C(=O)N[C@@H]1C(=O)N2C(C(=O)O)=C(C[n+]3ccn4ncccc43)CS[C@H]12)c1nsc(N)n1 | inactive |
| CS(=O)(=O)NCc1cnc2n1CCN(C(=O)[C@H]1CCOC1)CC2 | inactive |
| O=c1c(O)nnc2n1CCN2c1ccccc1 | inactive |
| COc1ccc(NC(=O)Nc2ccc3c(c2)C(=O)N([C@H](C)CO)C[C@H](C)[C@H](CN(C)C(=O)C2CCCCC2)OCCCC[C@H](C)O3)cc1 | inactive |
| CC(C)NC(=O)N(C)C[C@@H]1Oc2ccc(NS(=O)(=O)c3cccs3)cc2CC(=O)N([C@@H](C)CO)C[C@@H]1C | inactive |
| CCn1cc(C(=O)O)c(=O)c2cnc(N3CCCC3)nc21 | inactive |
| CN1CCN(c2c(F)cc3c(=O)c(C(=O)O)cn(CCF)c3c2F)CC1 | active |
| Cc1noc(C)c1S(=O)(=O)N(C)C[C@@H]1OCCCC[C@@H](C)Oc2ccc(NS(=O)(=O)c3cn(C)cn3)cc2C(=O)N([C@@H](C)CO)C[C@H]1C | inactive |
| CC(C)c1cc(=O)n2nc(N)nc2[nH]1 | inactive |
| O=C(O)CN1C(=O)c2cccc3cccc(c23)C1=O | inactive |
| CCOc1ccc(CO[C@@H]2O[C@H](CO)[C@@H](O)[C@H](O)[C@H]2NC(C)=O)cc1OC | inactive |
| COC(=O)c1c(C)c2c(c(C)c1O)OC(=O)c1c(C)c(Cl)c(O)c(Cl)c1O2 | active |
| O=C1O[C@H](c2ccccc2)[C@H](c2ccccc2)N2[C@H]1[C@@H](C(=O)O)[C@]1(C(=O)Nc3ccc(C#CC4=CCCCC4)cc31)[C@H]2c1ccccc1OCCO | active |
| O=C(C[C@H]1C=C[C@H](NC(=O)c2cccc(F)c2)[C@@H](CO)O1)NCCN1CCCC1 | inactive |
| C[C@@H]1CN([C@H](C)CO)C(=O)Cc2cc(NS(C)(=O)=O)ccc2O[C@H]1CN(C)S(=O)(=O)c1cn(C)cn1 | inactive |

| SMILES | growth inhibition call |
| --- | --- |
| CC(=O)N1[C@H](CNC(=O)CN2CCOCC2)[C@H](c2ccccc2)[C@@H]1CO | inactive |
| COc1ccc2c3c([nH]c2c1)[C@@H](CO)N(Cc1ccc(cc1)Cl)C[C@]13CCN(CCc2ccccc2)CC1 | active |
| Cc1cc2nc3ccc(N(C)C)cc3[s+]c2cc1N.[Cl-] | inactive |
| NC(CO)C(=O)O (stereo unspecified) | inactive |
| COc1ccc2c3c([nH]c2c1)[C@H](CO)N(Cc1ccc(cc1)Cl)C[C@]13CCN(CCc2ccccc2)CC1 | inactive |
| C[C@@H]1CCCCO[C@H](CN(C)Cc2ccccc2)[C@@H](C)CN([C@@H](C)CO)C(=O)c2cc(NS(=O)(=O)c3ccc(F)cc3)ccc2O1 | inactive |
| CO[C@@H](CN(C)S(=O)(=O)c1cn(C)cn1)[C@H](C)CN(C(=O)Nc1ccc(C(F)(F)F)cc1)[C@@H](C)CO | active |
| C[C@@H]1CN([C@@H](C)CO)C(=O)c2cccc(NC(=O)CCCCCC(=O)Nc3ccccc3N)c2O[C@@H]1CN(C)C(=O)Nc1ccc(F)cc1 | inactive |
| C[C@@H]1CN([C@H](C)CO)C(=O)c2c(c3ccccc3n2C)-c2ccccc2CO[C@@H]1CN(C)Cc1ccc(C(=O)O)cc1 | inactive |
| O=C(C[C@H]1CC[C@H]2[C@@H](COC[C@H](O)CN2C(=O)Nc2ccc(C(F)(F)F)cc2)O1)NCCc1ccncc1 | active |
| COc1ccc(CNC(=O)C[C@@H]2CC[C@@H]3[C@H](COc4ccc(NC(=O)C5CC5)cc4C(=O)N3C)O2)cc1 | inactive |
| Cc1noc(C)c1NC(=O)Nc1ccc2c(c1)C(=O)N([C@H](C)CO)C[C@@H](C)[C@@H](CN(C)C(=O)C1CCCCC1)OCCCC[C@@H](C)O2 | inactive |
| N[C@@H]1CC[C@@H](CCn2cc(C3(O)CCCC3)nn2)O[C@H]1CO | inactive |
| C[C@H]1CCCC[C@]12NC(=O)NC2=O | inactive |
| CN1CCN(C(=O)C[C@@H]2CC[C@H]3[C@@H](COC[C@H](O)CN3C(=O)Nc3cc(Cl)cc(Cl)c3)O2)CC1 | inactive |
| Cc1cccnc1[C@H](c1ccc(F)cc1)N(C)C(=O)C1CCN(CCn2cnc3c2c(=O)n(C)c(=O)n3C)CC1 | inactive |
| CCCCCCCCCCCCCCCC(=O)OC[C@H](NC(=O)C(Cl)Cl)[C@H](O)c1ccc([N+](=O)[O-])cc1 | inactive |
| C[C@@H]1CCCCO[C@H](CN(C)C(=O)Nc2ccccc2)[C@H](C)CN([C@H](C)CO)C(=O)c2cc(NS(=O)(=O)c3ccc(Cl)cc3)ccc2O1 | inactive |
| C[C@@H]1CN([C@@H](C)CO)C(=O)Cc2cc(NC(=O)NC3CCCCC3)ccc2O[C@H]1CN(C)S(C)(=O)=O | inactive |

| SMILES | growth inhibition call |
| --- | --- |
| O=C(C[C@H]1CC[C@H]2[C@@H](COC[C@H](O)CN2C(=O)Nc2ccc(Cl)c(Cl)c2)O1)NCc1ccncc1 | inactive |
| Cn1c(=O)c(F)c(Nc2ccc(I)cc2F)c2c(=O)n(C[C@@H](O)CO)cnc21 | inactive |
| CO[C@H](CN(C)C(=O)C1CCOCC1)[C@@H](C)CN(C(=O)Nc1ccc(C(F)(F)F)cc1)[C@@H](C)CO | active |
| O=C(O)c1ccccc1-c1ccco1 | inactive |
| Cc1sc(Nc2ccccc2)nc1-c1ccc(Cl)cc1 | inactive |
| OCC(O)C(O)C(O)C(O)CO (stereo unspecified) | inactive |
| C[C@@H]1CCCCO[C@@H](CN(C)S(=O)(=O)c2cn(C)cn2)[C@@H](C)CN([C@H](C)CO)C(=O)c2cc(NS(=O)(=O)c3cn(C)cn3)ccc2O1 | inactive |
| O=C1CCCNc2ccc(Cl)cc21 | inactive |
| Cc1noc(C)c1NC(=O)Nc1ccc2c(c1)C(=O)N([C@@H](C)CO)C[C@@H](C)[C@@H](CN(C)C(=O)Nc1ccc(C(F)(F)F)cc1)O2 | active |
| O=C1c2ccccc2C(=O)c2c(NCCNCCO)ccc(NCCNCCO)c21 | inactive |
| O=C1O[C@H](CO)[C@@H](O)[C@H](O)[C@H]1O | inactive |
| C[C@H](CO)N1C[C@H](C)[C@@H](CN(C)Cc2ccc(C(F)(F)F)cc2)Oc2ccc(NS(C)(=O)=O)cc2C1=O | inactive |
| COc1ccccc1C#Cc1ccc2c(c1)O[C@@H](CN(C)C(C)=O)[C@H](C)CN([C@@H](C)CO)S2(=O)=O | inactive |
| COc1ccc(NC(=O)Nc2ccc3c(c2)C(=O)N([C@@H](C)CO)C[C@@H](C)[C@@H](CN(C)Cc2ccc(C(F)(F)F)cc2)O3)cc1 | inactive |
| C[C@H]1CN([C@@H](C)CO)C(=O)c2cccc(NC(=O)Nc3ccc(C(F)(F)F)cc3)c2O[C@@H]1CN(C)CC1CCCCC1 | inactive |
| CCCCCC(=O)Cc1cc(O)cc(O)c1C(=O)Oc1cc(CC(=O)CCCCC)c(C(=O)O)c(OC)c1 | active |
| Cc1noc(C)c1S(=O)(=O)Nc1ccc2c(c1)C(=O)N([C@@H](C)CO)C[C@H](C)[C@@H](CN(C)S(=O)(=O)c1ccc(Cl)cc1)O2 | inactive |
| CN(C)C(=O)CN1CCn2cc(Cn3cncn3)nc2C1 | inactive |

Source: the antibiotic and cytotoxicity screens of Wong et al. (2023)
